# Columns and labels:
# Test in all cases: thermal shift delta Tm vs DMSO control; higher = stronger stabilization (binding)
# Conditions in all cases: 12.5 µM; protein concentration 2 µM
# LOC_OS01G01410-cb001 = tested on: LOC_OS01G01410-cb001
# Method in brief: (§1)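 Compounds dissolved in DMSO were added to purified rice kinase domain constructs, which had been expressed in E. coli, for differential scanning fluorimetry. Each well held 19.5 μl of 2 μM kinase in 100 mM potassium phosphate pH 7.5, 150 mM NaCl, 10% glycerol and 5 × SYPRO Orange. Fluorescence was followed from 25°C to 95°C at a rate of 0.05°C/s. Shifts in Boltzmann-fitted melting temperature are triplicate means relative to DMSO-only protein.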
# LOC_OS01G02750-cb003 = tested on: LOC_OS01G02750-cb003
# Method in brief: as §1
# LOC_OS01G10900-cb004 = tested on: LOC_OS01G10900-cb004
# Method in brief: as §1
# LOC_OS01G13800-cb001 = tested on: LOC_OS01G13800-cb001
# Method in brief: as §1
# LOC_OS01G14860-cb001 = tested on: LOC_OS01G14860-cb001
# Method in brief: as §1
# LOC_OS01G21960-cb002 = tested on: LOC_OS01G21960-cb002
# Method in brief: as §1
# LOC_OS01G39600-cb002 = tested on: LOC_OS01G39600-cb002
# Method in brief: as §1
# LOC_OS01G48390-cb002 = tested on: LOC_OS01G48390-cb002
# Method in brief: as §1
# LOC_OS01G51400-cb002 = tested on: LOC_OS01G51400-cb002
# Method in brief: as §1
# LOC_OS01G52050-cb004 = tested on: T1, LOC_OS01G52050-cb004
# T1 sequence (whole entry): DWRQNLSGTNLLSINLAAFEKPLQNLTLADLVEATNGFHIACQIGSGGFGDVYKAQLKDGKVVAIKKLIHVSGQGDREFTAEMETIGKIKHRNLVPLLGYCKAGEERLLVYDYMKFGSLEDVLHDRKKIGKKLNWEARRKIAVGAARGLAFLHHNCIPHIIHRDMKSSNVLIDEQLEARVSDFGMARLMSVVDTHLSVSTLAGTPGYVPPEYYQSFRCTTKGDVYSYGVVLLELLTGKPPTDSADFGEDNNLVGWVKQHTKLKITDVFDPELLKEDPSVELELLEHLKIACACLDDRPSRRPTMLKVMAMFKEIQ
# Method in brief: as §1
Structure (SMILES),thermal shift delta Tm (LOC_OS01G01410-cb001) [°C],thermal shift delta Tm (LOC_OS01G02750-cb003) [°C],thermal shift delta Tm (LOC_OS01G10900-cb004) [°C],thermal shift delta Tm (LOC_OS01G13800-cb001) [°C],thermal shift delta Tm (LOC_OS01G14860-cb001) [°C],thermal shift delta Tm (LOC_OS01G21960-cb002) [°C],thermal shift delta Tm (LOC_OS01G39600-cb002) [°C],thermal shift delta Tm (LOC_OS01G48390-cb002) [°C],thermal shift delta Tm (LOC_OS01G51400-cb002) [°C],thermal shift delta Tm (LOC_OS01G52050-cb004) [°C]
Cn1cc(-c2cnn3c(N)c(Br)c([C@@H]4CCCNC4)nc23)cn1,0.38,0.39,0.35,0.21,0.82,1.25,0.31,0.35,0.23,0.71
COc1cc2c(Oc3ccc4[nH]c(C)cc4c3F)ncnc2cc1OCCCN1CCCC1 [Cediranib (AZD2171)],0.9,0.39,0.21,0.33,0.26,0.39,0.22,0.63,0.05,0.09
O=C(O)CCC(=O)Nc1ccc(Br)cn1 [Bikinin],0.12,0.77,-0.24,0.21,1.54,0.85,-0.26,0.5,0.37,0.34
O=C(Nc1cc(C(F)(F)F)cc(C(F)(F)F)c1)c1cc(Cl)ccc1O,1.21,2.23,0.29,1.37,1.05,1.13,3.34,1.1,0.99,1.75
Cc1ccc(CNc2ncnc3ccc(-c4ccc(CO)o4)cc23)o1,0.69,1.49,0.39,-0.33,0.56,0.93,0.85,0.79,0.24,1.21
COc1cc(N2CCC(N(C)C)CC2)ccc1Nc1ncc(Cl)c(Nc2ccccc2P(C)(C)=O)n1,0.42,-0.8,0.79,-0.94,0.31,1.95,-6.92,0.54,0.25,3.85
Cc1ccc(Nc2cc(N[C@@H]3CCCC[C@@H]3N)nnc2C(N)=O)nc1C,1.14,1.56,0.34,0.15,4.3,1.71,0.06,0.5,0.36,4.19
Cc1ccc([N+](=O)[O-])cc1S(=O)(=O)N(C)/N=C/c1cnc2ccc(Br)cn12,1.6,11.6,7.32,0.52,8.02,3.8,1.85,1.1,0.2,11.7
Oc1c2ccccc2c2c3c(cccc13)N=N2,3.59,5.55,3.61,0.39,2.06,2.7,1.16,5.42,0.42,7.57
COc1ccc(F)c(F)c1C(=O)c1cnc(NC2CCN(S(C)(=O)=O)CC2)nc1N,0.43,-0.36,0.34,-0.08,2.35,0.93,0.19,0.42,-0.07,-0.14
Cc1ccc(Nc2nccc(N(C)c3ccc4c(C)n(C)nc4c3)n2)cc1S(N)(=O)=O,2.81,0.47,1.7,0.62,1.21,1.29,1.56,4.66,0.3,0.89
NC(=O)c1ccc2nc(-c3ccc(Oc4ccc(Cl)cc4)cc3)[nH]c2c1 [Chk2 Inhibitor II (BML-277)],0.54,1.86,2.68,-0.46,0.95,0.75,0.45,1.43,0.88,1.84
CC(C)(C)NS(=O)(=O)c1cncc(-c2cc(F)c3nc(N)nn3c2)c1,0.2,0.93,0.04,0.1,0.32,0.56,0.65,0.32,0.36,0.57
Oc1c(F)cc(-c2cnccc2-c2ccc(N3CCOCC3)cc2)cc1F,0.86,0.33,0.19,0.41,0.2,0.65,-0.24,0,0.36,-0.22
COc1cc2c(N3CCN(C(=O)Nc4ccc(OC(C)C)cc4)CC3)ncnc2cc1OCCCN1CCCCC1 [Tandutinib (MLN518)],0.23,1.12,0.43,0.92,0.05,0.83,0.57,-0.07,0.02,0.86
CCOc1ccn(-c2ccc(F)cc2)c(=O)c1C(=O)Nc1ccc(Oc2ccnc(N)c2Cl)c(F)c1,0.18,1.95,0.48,0.21,3.61,0.65,-0.36,2.33,0.21,0.98
CC(C)(C)Cn1c(N)nc2ccc(-c3[nH]c(C(C)(C)C)nc3-c3ccc(F)cc3)nc21,0.51,-0.68,0,-0.49,-0.02,-0.11,-0.5,1.19,-0.1,-0.09
C[C@@H]1COC(Nc2ccc3ncnc(Nc4ccc(OCc5nccs5)c(Cl)c4)c3c2)=N1 [Varlitinib],2.18,0.28,0.95,0.39,1.1,2.04,0.66,1.02,0.22,0.92
COc1cc2nccc(Oc3ccc(NC(=O)Nc4cc(C)on4)c(Cl)c3)c2cc1OC [Tivozanib (AV-951)],1.87,1.12,1.76,0.05,0.65,0.54,-0.67,1.22,-0.16,6.73
COc1cc(N2CCC(N)CC2)ccc1Nc1ncc(Cl)c(-c2c[nH]c3ccccc23)n1,0.82,0.87,2.95,-0.64,1.41,3.79,-2.78,0.17,1.21,5.27

# From the supplement of paper PMC9694430
